Source: PubChem BioAssay (NCI)
Compounds without any hit were thinned out: in the full panel of roughly 83,000, 20% have a hit.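 Single-concentration screen, 48 h exposure, 96-well plates. Endpoint: percent growth. Below 10 = active.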 Values without a mark were called inactive. Activity calls are given as the source filed them.

What was measured:
Assay in all cases: NCI-60 one-dose screen, 48 h (100 = growth as untreated, 0 = no growth, -100 = all killed)
Details in all cases: 10 µM unless noted
NCI-H23 lung = system: NCI-H23 lung
NCI-H226 lung = system: NCI-H226 lung
NCI-H322M lung = system: NCI-H322M lung
HOP-62 NSCLC = system: HOP-62 NSCLC
NCI-H460 lung = system: NCI-H460 lung
HOP-92 NSCLC = system: HOP-92 NSCLC
NCI-H522 lung = system: NCI-H522 lung
A549/ATCC NSCLC = system: A549/ATCC NSCLC
786-0 renal = system: 786-0 renal
COLO 205 colon = system: COLO 205 colon
DU-145 prostate = system: DU-145 prostate
K-562 leukemia = system: K-562 leukemia
MALME-3M melanoma = system: MALME-3M melanoma
MDA-MB-231 breast = system: MDA-MB-231 breast
RXF 393 renal = system: RXF 393 renal
SF-268 CNS = system: SF-268 CNS
SF-295 CNS = system: SF-295 CNS
SF-539 CNS = system: SF-539 CNS
UACC-257 melanoma = system: UACC-257 melanoma
M14 melanoma = system: M14 melanoma

| SMILES | growth (NCI-H23 lung) | growth (NCI-H226 lung) | growth (NCI-H322M lung) | growth (HOP-62 NSCLC) | growth (NCI-H460 lung) | growth (HOP-92 NSCLC) | growth (NCI-H522 lung) | growth (A549/ATCC NSCLC) | growth (786-0 renal) | growth (COLO 205 colon) | growth (DU-145 prostate) | growth (K-562 leukemia) | growth (MALME-3M melanoma) | growth (MDA-MB-231 breast) | growth (RXF 393 renal) | growth (SF-268 CNS) | growth (SF-295 CNS) | growth (SF-539 CNS) | growth (UACC-257 melanoma) | growth (M14 melanoma) |
| --- | --- | --- | --- | --- | --- | --- | --- | --- | --- | --- | --- | --- | --- | --- | --- | --- | --- | --- | --- | --- |
| CCNc1ccc(-c2nc3ccccc3n3cccc23)cc1 | 79.6% | 68.8% | 76.7% | 83.4% | 88.8% | 63.7% | 71.3% | 75.6% | 86% | 95.2% | 86.7% | 67.6% | 92.2% | 55.8% | 87.7% | 83.9% | 69% | 93.5% | 84.9% | 77.9% |
| CC(=O)OC[C@]12CC[C@@H]([C@@H](C)c3nnc(-c4ccncc4)o3)[C@@H]1[C@H]1CC[C@@H]3[C@@]4(C)CC[C@H](OC(C)=O)C(C)(C)[C@@H]4CC[C@@]3(C)[C@]1(C)CC2 | 82% | 60.6% | 95.9% | 98.4% | 58.6% | 66.1% | 76.2% | 62.5% | 80.4% | 82.4% | 102% | 46.4% | 99.7% | 76.3% | 104% | 92% | 74.9% | 94.2% | 75.3% | 91% |
| COc1cc2c(cc1OCCCCN1CCN(C(=S)SCCC(C#N)(c3ccccc3)c3ccccc3)CC1)N=C[C@@H]1CCCN1C2=O | -33.8% (active) | -44.2% (active) | -81.1% (active) | 7.67% (active) | -73.9% (active) | -72.4% (active) | -54.1% (active) | -32.1% (active) | -85.2% (active) | -7.95% (active) | -96.7% (active) | -34.3% (active) | -79.4% (active) | -23.7% (active) | -83.7% (active) | -69.9% (active) | -8.56% (active) | -91.3% (active) | -11.1% (active) | -29.5% (active) |
| CCOC(=O)c1c(C)nc2ccccc2c1/C=C/c1cccs1 | 57.6% | 72.4% | 89.1% | 84.7% | 85.2% | 68.6% | 57% | 64.9% | 89.7% | 84.5% | 95.5% | 50.3% | 112% | 82.7% | 93.8% | 89.4% | 65.6% | 93.2% | 91.8% | 93.4% |
| Cc1c(CN)cc(-c2ccc(Cl)cc2)n1-c1ccccc1 | 73.8% | 38.4% | 88.4% | 91.6% | 75.5% | 90.1% | 68% | 75.2% | 90.8% | 110% | 89.2% | 66.1% | 107% | 87.1% | 84.6% | 86.4% | 87.7% | 93.7% | 91.1% | 82.8% |
| COc1ccc(C(=O)/C=C/c2ccc(Cl)cc2)cc1S(=O)(=O)Nc1c(N)nc(SC)[nH]c1=O | 84.1% | 83.2% | 27.7% | 32.6% | 84% | 73.7% | 59.7% | 31.4% | 31% | 49.8% | 88.3% | 3.84% (active) | 90.1% | 68.2% | 92% | 45.3% | 90.1% | -5.49% (active) | 90.9% | 74.7% |
| FC(F)(F)Oc1cccc(-c2cnc3ccc(-c4ccncc4)nn23)c1 | 15.6% | 33.5% | 27.4% | 20.2% | 17.6% | 17.4% | 1.55% (active) | 11.5% | 21.1% | 16.1% | 22.2% | 31.6% | 39.2% | 32.9% | -29.6% (active) | 18.9% | 17.4% | -2.61% (active) | 48.6% | 26.8% |
| CCCC(CC)(C(=O)Nc1ccc2nc(C)cc(N)c2c1)C(=O)Nc1ccc2nc(C)cc(N)c2c1 | 94.1% | 97.8% | 108% | 107% | 106% | 117% | 92% | 98.3% | 103% | 114% | 111% | 102% | 105% | 100% | 117% | 113% | 108% | 102% | 99.7% | 96.6% |
| CC[C@]12C=CCN3CC[C@@]4(c5ccc(OC)cc5N(C)[C@H]4[C@@](O)(C(=O)OC)[C@@H]1OC(=O)CCC[P+](c1ccccc1)(c1ccccc1)c1ccccc1)[C@@H]32 | -8.66% (active) | 14% | 35.6% | 2.56% (active) | 6.11% (active) | -40% (active) | -35.4% (active) | 13.4% | 20.6% | -87.9% (active) | 18% | 10.4% | -12.4% (active) | 1.29% (active) | 28.9% | 19.2% | 23.3% | 16.2% | -27.3% (active) | 17.7% |
| CC1(C)CC[C@]2(CO)CC[C@]3(C)[C@H](CC[C@@H]4[C@@]5(C)CCCNC(C)(C)[C@@H]5CC[C@]43C)[C@H]2[C@H]1O | 88.1% | 103% | 93.8% | 98% | 11.7% | 83.8% | 92.1% | 73% | 96.7% | 0.611% (active) | 94.5% | 8.95% (active) | 78.5% | 91% | 92% | 94.9% | 105% | 74.9% | 82.5% | 95.1% |
| CC1C=CC(OC(=O)C(C)(O)CCC(O)(C(=O)OC2CC(O)C(C(C)C)CC2(C)O)C(C)C)(C(C)C)CC1 (stereo not given) | -70.5% [4.63 µM] (active) | -48.6% [4.63 µM] (active) | -89.9% [4.63 µM] (active) | -68.7% [4.63 µM] (active) | -69.3% [4.63 µM] (active) | -67.1% [4.63 µM] (active) | -76.7% [4.63 µM] (active) | -78.2% [4.63 µM] (active) | -88.5% [4.63 µM] (active) | -68.3% [4.63 µM] (active) | -89% [4.63 µM] (active) | -61.1% [4.63 µM] (active) | -71.5% [4.63 µM] (active) | -59.7% [4.63 µM] (active) | -87.3% [4.63 µM] (active) | -43.9% [4.63 µM] (active) | -86.9% [4.63 µM] (active) | -95.5% [4.63 µM] (active) | -88% [4.63 µM] (active) | -74.8% [4.63 µM] (active) |
| COc1ccc(NC(=O)Nc2ccc(OCCCCCC(=O)NO)cc2)cc1 | 98% | 100% | 94.7% | 102% | 96.3% | 94% | 68.1% | 90.3% | 97.1% | 110% | 106% | 88.3% | 97.5% | 105% | 98.3% | 101% | 109% | 103% | 73.4% | 95.3% |
| COc1cc(/C=C/C(=O)/C=C(O)/C=C/c2ccc(OC(=O)C34CC5CC(CC(C5)C3)C4)c(OC)c2)ccc1OC(=O)C12CC3CC(CC(C3)C1)C2 | 103% | 93.6% | 102% | 99.1% | 108% | 110% | 94.8% | 103% | 105% | 112% | 113% | 106% | 97% | 103% | 106% | 95.6% | 99.2% | 95.2% | 112% | 102% |
| CC(=O)ON1CCCC(P(=O)(OCCSC(=O)C(C)(C)C)OCCSC(=O)C(C)(C)C)C1=O (stereo not given) | 45.9% | 33.6% | 46.1% | 32% | 16.1% | 29.4% | 28.9% | 33.5% | 19.1% | 27.5% | 42.5% | 19.4% | 17.1% | 25.1% | -26.7% (active) | 19.2% | 55.5% | 57.6% | 54.2% | 34.3% |
| COc1cc(-c2nc3c(ncc4ccc(=O)n(-c5ccccc5)c43)s2)cc(OC)c1OC | 80.5% | 63.3% | 73.6% | 88.6% | 84.3% | 19.1% | 64.8% | 86.3% | 46.7% | 79.2% | 80.2% | 90.5% | 65.4% | 64.1% | 48.2% | 69.1% | 90.4% | 57.4% | 101% | 87.6% |
